D1 antagonist – blocks dopamine activation of the human D1 receptor. actives 3.2% (n = 360,000). activity change, negative = inhibition, % at 10 µM. HEK293 TREx D1 cells, calcium flux, dopamine EC80; hits give low values. P21728. AID 504652; in the data active = activity change below about -30%; also: % is scaled to controls: 0 for no effect and ±100 for the full control effect
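Tetracycline-induced HEK293 Trex D1 cells, force-coupled to calcium, dye-loaded; compounds added and read 180 s, then EC80 dopamine added and calcium flux tracked kinetically another 180 s.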
TRHR PAM – allosteric enhancers of human TRH receptor; enhancement, % at 2 µM; TRHR cells, fluo-8 calcium fluorescence, EC20 TRH enhancement; actives 0.66% (n = 360,000); P34981; in the data active = enhancement above about 30%; also: 0% is about no effect
Target sequence (P34981 whole entry, looked up): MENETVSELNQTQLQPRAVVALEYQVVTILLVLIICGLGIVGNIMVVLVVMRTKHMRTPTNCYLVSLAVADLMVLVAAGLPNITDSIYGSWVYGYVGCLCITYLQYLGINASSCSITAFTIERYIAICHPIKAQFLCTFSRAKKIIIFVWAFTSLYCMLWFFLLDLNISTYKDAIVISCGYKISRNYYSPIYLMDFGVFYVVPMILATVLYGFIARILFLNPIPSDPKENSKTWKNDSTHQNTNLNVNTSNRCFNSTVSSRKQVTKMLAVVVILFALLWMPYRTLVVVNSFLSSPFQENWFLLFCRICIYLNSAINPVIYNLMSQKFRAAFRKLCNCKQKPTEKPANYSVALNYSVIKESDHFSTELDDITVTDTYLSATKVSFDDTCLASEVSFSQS
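Enhancer read-out: after compound pinning and an initial kinetic agonist-mode read, an EC20 of TRH (10 nM final) was injected and fluo-8 calcium signal (Ex 480/Em 530) followed at 1 s/cycle for 100 cycles in TRHR-expressing cells.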
D1 agonist – human D1 receptor agonism; actives 1% (n = 360,000); HEK293 T-REx D1 cells, calcium flux, agonist mode; AID 504660; activation, % at 2 µM; also: 0% is about no effect
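Inducible HEK293 T-REx D1 cells, force-coupled to calcium signalling, were plated at 4000 cells/well with tetracycline and held overnight at 30 C. After no-wash calcium dye loading, compound-evoked calcium rise over 180 s flagged agonists.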
TRHR agonist – agonists of human TRH receptor | actives 0.18% (n = 360,000) | P34981 | activation, % at 2 µM | TRHR cells, calcium flux fluo-8, FDSS agonist mode | AID 493084; also: 0% is about no effect
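Agonist-mode FDSS calcium read (Ex 480/Em 530, 1 s cycles) in 1536-well TRHR cells with fluo-8 dye, after 10-cycle baseline and 23 nL compound addition; TRH at EC20 (10 nM final) added afterwards for the enhancer phase.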
Epigenetic derep – epigenetic control regulation, reporter derepression. murine LDR cells, GFP reporter derepression, 30 h. Potency, µM (doses to about 53.9 µM), without a hit: top-dose GFP activation, most hits filed as activators. actives 0.2% (n = 280,000). AID 1865; active = well fitted activation curve with a large enough effect; inconclusive = small, poorly fitted or top-dose-only effect; also: potency is read from the fitted curve at half-maximal effect; % of control where 0% means no effect; nearly all actives have a fitted effect of over 60% in size
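Murine LDR cells bearing a silenced CMV-driven GFP reporter were exposed to compound for 30 h at 37 C. After PBS washes, GFP-positive cells (20-120 um objects) counted by laser-scanning microplate cytometry.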
D1 PAM – enhances dopamine response at the human D1 receptor; potentiation, % at 10 µM; P21728; HEK293 TREx D1 cells, calcium flux, dopamine EC20 potentiation; actives 0.036% (n = 360,000); in the data active = potentiation above about 30%; also: 0% is about no effect
* hit, by the source's call; u = inconclusive; x = not tested or not shown; [ ] = another dose, or the depositor's remark. Hits are enriched below; roughly 4.6% of the tested compounds scored in any of these assays. Rule as the data show it, unless noted: active = activation above about 30%; inactive = the rest.

SMILES | D1 antagonist | TRHR PAM | D1 agonist | TRHR agonist | Epigenetic derep | D1 PAM
O=C(c1ccco1)N(Cc1cccs1)c1ccc(F)cc1 | -15.6 | -2.0 | -1.9 | 0.4 | -1.6% | 1.5
Nc1ccccc1S(N)(=O)=O | -6.9 | 0.3 | 0.0 | 1.3 | -1.4%[16.9 µM] | -3.4
Cc1cc(=O)n(Cc2cccc(Cl)c2)c2c1c(C)nn2C | 2.5 | 2.5 | 4.7 | -0.2 | 1.5% | 4.7
O=C1/C(=C\c2cc([N+](=O)[O-])ccc2O)SC(=S)N1Cc1ccc(Cl)cc1 | -4.7 | 7.8 | 196.8* | 120.2* | x | -6.2
COc1ccc(-n2c(O)c(/C=N/NS(=O)(=O)c3cc(C)ccc3C)c3ccccc3c2=O)cc1OC | -4.2 | 7.8 | 69.2* | 71.7* | 7.5% | -3.0
O=C(COc1ccc(F)cc1)NNC(=O)c1cc2ccccc2oc1=O | -30.0* | -2.6 | 0.7 | 0.0 | -0.9% | -9.2
CCN(CC)C(=O)C[n+]1cccc(C(N)=O)c1 | -31.0* | 1.0 | 2.0 | 0.1 | -3.2% | -3.8
Cc1cc(CNC(=O)CC2C(=O)NCCN2CC(C)(C)C)nn1C (centres undefined) | -38.9* | 6.0 | -0.6 | 0.0 | -0.2% | 7.6
CN(C)c1ccc(/C=C(\C#N)C(=O)c2ccccc2)cc1 | -38.6* | 29.0 | 400.8* | 138.4* | 15.2% | 22.0
COc1ccccc1CNN | 12.0 | 33.1* | 1.5 | 0.0 | 1.1% | 0.5
CCOc1ccc(-c2oc3ccc(C)cc3c(=O)c2O)cc1 | -10.3 | -10.0 | 37.1* | 3.7 | 0.8% | -3.1
O=C(O)c1ccc(NC2=C(Cl)C(=O)c3ccccc3C2=O)cc1 | -23.5 | -4.9 | 0.8 | -0.2 | 2.0% | -2.5
c1ccc(-c2nc3ccccc3[nH]2)cc1 | 2.8 | 13.3 | 0.1 | -0.1 | x | 2.2
Cc1cc2c(s1)c1cnn(Cc3cc(OC(F)(F)F)ccc3F)c(=O)c1n2C | -14.1 | -9.0 | 3.3 | -0.1 | x | 6.0
COc1ccc(Cl)cc1NC(=O)C1CCN(S(=O)(=O)c2ccc3c(c2)CCCN3C(=O)C2CCC2)CC1 | 13.1 | 3.1 | -0.3 | 0.9 | 0.0% | -3.1
O=C(Cc1ccc(F)cc1)Nc1nnc2n1CCS2 | -5.7 | 2.5 | 0.4 | 0.5 | 1.1% | -1.5
Cc1ccc(CCNC(=O)C(NS(=O)(=O)c2ccc3c(c2)oc(=O)n3C)C(C)C)cc1 (centres undefined) | -14.3 | -11.4 | -1.0 | -0.4 | -1.1% | 3.9
Cc1cc(C)c(S(=O)(=O)Nc2ccc(C(N)=O)cc2)c(C)c1 | -42.9* | 0.9 | 2.1 | 0.3 | -0.3% | -1.8
O=C(Oc1ccc(Cl)cc1)c1cc(-c2ccc3c(c2)OCCO3)on1 | -2.6 | 5.6 | 17.1 | 0.1 | -3.2% | -1.6
COc1cc(/C=C2\SC(=S)N(NS(=O)(=O)c3ccccc3)C2=O)ccc1O | -3.1 | -7.2 | 44.0* | 13.7 | 0.1% | 0.2
Cc1ccc(NC(=O)C2CCN(S(=O)(=O)c3ccc4c(c3)CCCC(=O)N4)CC2)c(Cl)c1 | -0.5 | 4.1 | 2.2 | -0.5 | 1.3% | -3.1
CC(C)CCOCC(=O)Oc1ccccc1C(=O)O | -10.0 | 30.0* | 3.3 | 0.5 | -0.8% | -1.4
C/C(=N\Nc1ccc([N+](=O)[O-])cc1)c1ccco1 | -3.2 | -1.5 | 33.3* | 3.6 | 4.6% | -6.7
CCc1c(C(=O)N2CCCN(C)CC2)csc1C | -31.0* | -2.4 | 0.0 | 0.0 | x | -6.8
CC(=O)Nc1ccc(S(=O)(=O)NC2=NCN(C(C)C)CN2)cc1 | 8.7 | 3.3 | 1.5 | -2.4 | 0.0% | -2.0
SMILES | D1 antagonist | TRHR PAM | D1 agonist | TRHR agonist | Epigenetic derep | D1 PAM
Cc1nc(N2CCCC2)c2c(C(=O)Nc3ccc(C)c(Cl)c3)c(C)oc2n1 | 4.0 | -9.1 | 0.5 | -0.9 | 0.0% | -4.3
CC(=O)CSc1nnc2[nH]c(=O)cc(N)n12 | -9.3 | 1.1 | 6.9 | 0.1 | -1.1% | 3.5
COc1ccccc1CCNC(=O)c1ccc2c(c1)c(C)c(C)n2C | -4.0 | -1.8 | 2.3 | -0.3 | -2.6% | -3.8
Nc1nonc1C(=Nc1ccccc1)NO | -6.0 | -5.6 | 1.7 | -0.2 | -1.5% | 0.7
CC(=O)Nc1ccc(S(=O)(=O)Nc2ccc(C(=O)NCC(=O)O)cc2)cc1 | -65.9* | 7.2 | 1.7 | 0.7 | 0.1% | -3.4
Cc1cc(C)cc(CSc2ccc(S(=O)(=O)N3CCCC3)cn2)c1 | -3.8 | -6.9 | 9.5 | 1.4 | x | -4.7
Cc1ccc(-n2ncc3c(NCC(C)C)ncnc32)c(C)c1 | -32.0* | -1.5 | -1.5 | 0.8 | 0.2% | -1.1
N#CCC(CNc1ncc(C(F)(F)F)cc1Cl)OC(=O)c1ccc(Cl)cc1Cl (centres undefined) | 9.2 | -2.0 | 30.8* | 0.5 | -0.9% | -2.5
Cc1ccc2oc(-c3ccccc3)c(O)c(=O)c2c1 | x | x | x | x | 0.8% | x
Cc1ccc2c(=O)cc(C(=O)Nc3sc4c(c3C(=O)NCc3cccnc3)CCCC4)oc2c1C | -7.8 | 6.3 | 8.5 | -1.4 | -1.9% | -0.8
COc1ccccc1NC(=S)N(Cc1cccs1)C1CCCC1 | -3.9 | 2.7 | -0.3 | -0.4 | 0.1% | -0.8
O=Cc1ccc(OC2C=CC(c3ccccc3)OC2CO)cc1 (centres undefined) | x | x | x | x | 0.8%[10.1 µM] | x
O=C(Nc1ccc(Cl)cc1)c1cccs1 | -39.4* | 2.2 | 1.4 | -0.4 | -0.7% | -7.0
CCN(CC(=O)Nc1ccc(NC(C)=O)cc1)C(=O)CCN1C(=O)C2CC=CCC2C1=O (centres undefined) | -43.9* | 10.0 | 2.8 | 0.1 | x | -4.5
Cc1cc(C)c2c(N)c3cccc(C)c3nc2n1 | 5.3 | 7.0 | 54.4* | 7.1 | 11.5% | 1.6
COC(=O)c1cc(S(=O)(=O)NCCN2CCN(c3ccccc3F)CC2)c[nH]1 | -42.5* | 3.0 | 4.1 | 1.3 | x | -10.7
COc1ccc(F)cc1S(=O)(=O)N1CCN(c2ccccn2)CC1 | 10.3 | -6.9 | 1.2 | 0.6 | x | 1.3
O=C(NCCCN1CCCCCC1)c1ccc(CS(=O)(=O)Cc2ccccc2F)o1 | 0.9 | 0.9 | -1.4 | -0.2 | 1.2% | 4.2
CCCCCCNC(=O)Nc1ccc(S(=O)(=O)Nc2ccc(CCNC[C@H](O)COc3ccc(O)cc3)cc2)cc1 | x | x | x | x | -0.9% | x
Cc1cc2c(s1)c1cnn(Cc3c(Cl)ccc(C)c3F)c(=O)c1n2C | -2.1 | 4.6 | 7.0 | 0.4 | x | 3.2
Cc1c([N+](=O)[O-])cc(C(=O)Nc2ccc(Cc3ccncc3)cc2)cc1[N+](=O)[O-] | 0.6 | -3.8 | 16.6 | -0.1 | 1.1% | -3.5
COc1ccc(CNC(=O)c2ccc3c(c2)nc2n3CCC(C)C2)c(OC)c1 (centres undefined) | -9.0 | 1.3 | 1.9 | -0.8 | -0.3% | -1.9

Screening data deposited in PubChem by National Center for Advancing Translational Sciences (NCATS).
